Assay results from PubChem BioAssay AID602281 (The Scripps Research Institute Molecular Screening Center, 2012).
Out of some 360,000 compounds screened, about 2,900 (0.81%) were called active. The sample holds actives, similar compounds and a random draw of the others, so the mix is not that of the screen. Unmarked numbers belong to inactive results.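 The calls were made as follows: active = inhibition above the mean inhibition across every tested compound plus 3 SD (cut at about 22% in these data); inactive = the rest.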

Each compound was assayed against Perilipin-5 (Homo sapiens) + 1-acylglycerol-3-phosphate O-acyltransferase ABHD5 (Homo sapiens) (UniProt Q00G26+Q8WTS1) (assay: blockers of ABHD5 binding to perilipin-5 – cell lysate, split luciferase complementation, luminescence, primary screen (AID 602281;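 also: 0% = DMSO only wells and the 100% control is not disclosed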)). Conditions: Split G. princeps luciferase complementation, 4 h, at 4 µM, stronger effect = higher value.
Perilipin-5 (Homo sapiens) + 1-acylglycerol-3-phosphate O-acyltransferase ABHD5 (Homo sapiens), sequence (Q00G26 whole entry, looked up): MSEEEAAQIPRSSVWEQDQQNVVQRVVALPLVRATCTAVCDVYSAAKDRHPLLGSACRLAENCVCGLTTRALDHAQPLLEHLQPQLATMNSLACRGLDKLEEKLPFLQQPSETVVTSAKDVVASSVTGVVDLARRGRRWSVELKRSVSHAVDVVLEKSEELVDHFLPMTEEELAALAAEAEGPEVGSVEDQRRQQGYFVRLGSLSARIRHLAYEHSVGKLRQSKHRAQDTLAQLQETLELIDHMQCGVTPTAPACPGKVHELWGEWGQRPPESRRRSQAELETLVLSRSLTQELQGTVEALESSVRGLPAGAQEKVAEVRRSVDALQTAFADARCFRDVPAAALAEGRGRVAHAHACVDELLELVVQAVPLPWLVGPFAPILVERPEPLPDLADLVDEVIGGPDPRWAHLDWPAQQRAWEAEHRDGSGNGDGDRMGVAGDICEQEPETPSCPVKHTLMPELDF
Perilipin-5 (Homo sapiens) + 1-acylglycerol-3-phosphate O-acyltransferase ABHD5 (Homo sapiens), sequence (Q8WTS1 whole entry, looked up): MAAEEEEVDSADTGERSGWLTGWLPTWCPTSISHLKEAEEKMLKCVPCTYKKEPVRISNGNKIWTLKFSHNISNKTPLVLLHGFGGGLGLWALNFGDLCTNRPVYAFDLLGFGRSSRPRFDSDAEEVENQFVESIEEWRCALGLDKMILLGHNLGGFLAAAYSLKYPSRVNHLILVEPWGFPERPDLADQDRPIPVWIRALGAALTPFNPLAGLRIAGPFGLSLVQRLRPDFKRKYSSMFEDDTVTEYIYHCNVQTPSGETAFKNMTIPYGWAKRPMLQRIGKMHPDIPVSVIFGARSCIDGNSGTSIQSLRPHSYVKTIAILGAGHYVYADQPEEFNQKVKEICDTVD

SMILES	inhibition
Cc1ccc(/C=C/C(=O)OCC(=O)NCc2ccc(Cl)cc2)o1	5.48%
COC(=O)[C@@]12C[C@@H](CC(=O)N3CCC(c4ccccc4)CC3)C(=O)N(Cc3ccccc3)C1=CCC(C)(C)C2	4.36%
O=C(NC1=CC(=O)c2ccccc2C1=O)c1ccccc1	84.6% (active)
COc1cccc(NCCC(=O)c2cccc([N+](=O)[O-])c2)c1	-2.37%
CCC(=O)NC(Nc1cc(C)ccn1)(C(F)(F)F)C(F)(F)F	7.47%
O=C(O)CC(SCC(=O)Nc1ccc(Br)cc1)C(=O)O (stereo not given)	0.5%
CCc1nnc(NC(=O)C2CC(=O)N(c3ccc4c(c3)OCCO4)C2)s1 (stereo not given)	-9.44%
CC(=O)Nc1ccc(NC(=O)c2ccc3c(c2)C(=O)N(c2ccccc2C)C3=O)cc1	6.37%
Cc1cc(C)nc(SCc2nnc(SCC(=O)Nc3ncc(C)s3)n2Cc2ccco2)n1	19.3%
CN(CC(=O)NCCc1ccc(F)cc1)CC(=O)Nc1ccc(F)c(F)c1F	3.93%
CCN(CC(=O)Nc1ccc(Cl)c(S(=O)(=O)N(C)C)c1)Cc1nc2ccccc2c(=O)[nH]1	-4.43%
CCOCCOC(=O)C1=C(C)N(C)C(=O)NC1c1ccccc1F (stereo not given)	2.63%
COC(C[C@H](O)CC(=O)[C@@H](C)OCc1ccccc1)OC	2.47%
O=C(Nc1n[nH]c(C(F)(F)F)n1)c1cccs1	3.2%
COC(=O)C1(C)NC(c2ccc(F)cc2)C2C(=O)N(c3ccccc3)C(=O)C21 (stereo not given)	-0.78%
COc1ccc(-c2cc3n(n2)CCc2nc4ccccc4n2-3)cc1	5.6%
COC(=O)c1ccccc1Oc1c(F)c(F)nc(N2CCOCC2)c1F	-7.97%
COC(=O)[C@@H](NC(=O)Nc1cc(Cl)ccc1C)C(C)C	15.4%
CCCCC(=O)N/N=C(\C)CC(=O)Nc1cc(Cl)ccc1OC	22.2% (active)
CCC1(c2ccccc2)NC(=O)N(CC(=O)Nc2ccccc2C(=O)NC2CCCC2)C1=O (stereo not given)	-4.04%
COCCN(CCOC)c1nc(N)c2c(N)nc3c(c2c1C#N)CC(=O)N3Cc1ccc(Cl)cc1	32.7% (active)
CC1=CC(C)(C)Nc2ccc(OC(=O)C(Cc3ccccc3)N3C(=O)C4CCCCC4C3=O)cc21 (stereo not given)	47% (active)
CCn1cc(C(=O)N2CC(C)CC(C)C2)c(=O)c2cc(S(=O)(=O)N3CCCC3)ccc21 (stereo not given)	-1.5%
CC(=O)NC1CCN(CC(=O)Nc2nccs2)CC1	6.01%
O=C(NCCS(=O)(=O)NCc1ccc(Cl)cc1)c1ccccc1	-6.46%
